# According to publication PMC11006913:
# Numbering of substitutions follows the chain as printed.
# Tests used:
# Experiment in all cases: PBM; 200 nM protein, PBS
# Conditions in all cases: dsDNA, one strand shown
# [1] = molecular target: SHOX (Homo sapiens, UniProt O15266 103-189)
# [2] = molecular target: T1, VENTX (Homo sapiens, UniProt O95231 78-163, R121Q)
# T1 sequence: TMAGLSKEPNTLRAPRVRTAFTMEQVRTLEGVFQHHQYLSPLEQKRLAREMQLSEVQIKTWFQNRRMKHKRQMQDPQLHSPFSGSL
# [3] = molecular target: HOXB9 (Homo sapiens, UniProt P17482 171-250, T197M)
# [4] = molecular target: T2, VENTX (Homo sapiens, UniProt O95231 78-163)
# T2 sequence: T1 sequence with Q44R
# [5] = molecular target: T3, VENTX (Homo sapiens, UniProt O95231 78-163, Y115F)
# T3 sequence: T1 sequence with Y38F, Q44R
# [6] = molecular target: HOXB9 (Homo sapiens, UniProt P17482 171-250)
# [7] = molecular target: SHOX (Homo sapiens, UniProt O15266 103-189, R173C)
# [8] = molecular target: PROP1 (Homo sapiens, UniProt O75360 56-141)
# [9] = molecular target: PROP1 (Homo sapiens, UniProt O75360 56-141, R99H)
# [10] = molecular target: HOXB9 (Homo sapiens, UniProt P17482 171-250, R186Q)
# [11] = molecular target: PROP1 (Homo sapiens, UniProt O75360 56-141, F88S)
# [12] = molecular target: T4, SIX6 (Homo sapiens, UniProt O95475 114-200, L167I)
# T4 sequence: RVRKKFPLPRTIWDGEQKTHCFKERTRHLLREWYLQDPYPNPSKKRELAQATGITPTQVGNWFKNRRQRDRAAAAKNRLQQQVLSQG
# [13] = molecular target: T5, SIX6 (Homo sapiens, UniProt O95475 114-200, L143V)
# T5 sequence: T4 sequence with L30V, I54L
# [14] = molecular target: T6, SIX6 (Homo sapiens, UniProt O95475 114-200, H141N)
# T6 sequence: T4 sequence with H28N, I54L
# [15] = molecular target: T7, SIX6 (Homo sapiens, UniProt O95475 114-200, T165P)
# T7 sequence: T4 sequence with T52P, I54L
# [16] = molecular target: T8, SIX6 (Homo sapiens, UniProt O95475 114-200, L167M)
# T8 sequence: T4 sequence with I54M
# [17] = molecular target: T9, SIX6 (Homo sapiens, UniProt O95475 114-200, L143M)
# T9 sequence: T4 sequence with L30M, I54L
# [18] = molecular target: T10, SIX6 (Homo sapiens, UniProt O95475 114-200, L143I)
# T10 sequence: T4 sequence with L30I, I54L
# [19] = molecular target: T11, SIX6 (Homo sapiens, UniProt O95475 114-200, T165G)
# T11 sequence: T4 sequence with T52G, I54L
# [20] = molecular target: T12, SIX6 (Homo sapiens, UniProt O95475 114-200, T139Q)
# T12 sequence: T4 sequence with T26Q, I54L
# [21] = molecular target: T13, SIX6 (Homo sapiens, UniProt O95475 114-200, T165A)
# T13 sequence: T4 sequence with T52A, I54L
# [22] = molecular target: T14, SIX6 (Homo sapiens, UniProt O95475 114-200, L167V)
# T14 sequence: T4 sequence with I54V
# [23] = molecular target: T15, SIX6 (Homo sapiens, UniProt O95475 114-200)
# T15 sequence: T4 sequence with I54L
# [24] = molecular target: T16, SIX6 (Homo sapiens, UniProt O95475 114-200, T165I)
# T16 sequence: T4 sequence with T52I, I54L
# [25] = molecular target: HOXA4 (Homo sapiens, UniProt Q00056 201-287, W262R)
# [26] = molecular target: HOXA4 (Homo sapiens, UniProt Q00056 201-287)
# [27] = molecular target: HOXA4 (Homo sapiens, UniProt Q00056 201-287, W262F)
# [28] = molecular target: HOXA7 (Homo sapiens, UniProt P31268 116-202)
# [29] = molecular target: ALX3 (Homo sapiens, UniProt O95076 139-225, N203Q)
# [30] = molecular target: HOXD13 (Homo sapiens, UniProt P35453 263-343, T313R)
# [31] = molecular target: HOXD13 (Homo sapiens, UniProt P35453 263-343)
# [32] = molecular target: ALX3 (Homo sapiens, UniProt O95076 139-225)
# [33] = molecular target: ALX3 (Homo sapiens, UniProt O95076 139-225, L168Q)
# [34] = molecular target: HOXD13 (Homo sapiens, UniProt P35453 263-343, T313A)
# [35] = molecular target: ALX3 (Homo sapiens, UniProt O95076 139-225, L168V)
# [36] = molecular target: HOXA7 (Homo sapiens, UniProt P31268 116-202, W177C)
# [37] = molecular target: ALX3 (Homo sapiens, UniProt O95076 139-225, N203S)
# Chain of ALX3 (Homo sapiens, UniProt O95076 139-225, N203S) (O95076 139-225 N203S): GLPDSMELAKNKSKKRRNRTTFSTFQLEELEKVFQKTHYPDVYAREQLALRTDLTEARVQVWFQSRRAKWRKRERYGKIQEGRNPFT
# Chain of SHOX (Homo sapiens, UniProt O15266 103-189, R173C) (O15266 103-189 R173C): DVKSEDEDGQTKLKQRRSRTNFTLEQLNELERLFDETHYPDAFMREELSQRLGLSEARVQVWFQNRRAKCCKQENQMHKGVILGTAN
# Chain of SHOX (Homo sapiens, UniProt O15266 103-189) (O15266 103-189): as the sequence (O15266 103-189 R173C) above, with C71R counted along it
# Chain of HOXD13 (Homo sapiens, UniProt P35453 263-343, T313A) (P35453 263-343 T313A): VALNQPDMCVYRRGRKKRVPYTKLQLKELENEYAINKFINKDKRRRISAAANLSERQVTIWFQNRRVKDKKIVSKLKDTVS
# Chain of HOXB9 (Homo sapiens, UniProt P17482 171-250, T197M) (P17482 171-250 T197M): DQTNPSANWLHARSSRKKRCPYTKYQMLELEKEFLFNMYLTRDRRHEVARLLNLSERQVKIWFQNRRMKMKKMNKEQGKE
# Chain of HOXA4 (Homo sapiens, UniProt Q00056 201-287, W262R) (Q00056 201-287 W262R): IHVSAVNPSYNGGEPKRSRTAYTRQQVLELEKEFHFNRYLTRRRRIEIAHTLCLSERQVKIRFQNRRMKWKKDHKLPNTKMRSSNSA
# Chain of ALX3 (Homo sapiens, UniProt O95076 139-225, L168Q) (O95076 139-225 L168Q): as the sequence (O95076 139-225 N203S) above, with L30Q, S65N counted along it
# Chain of HOXD13 (Homo sapiens, UniProt P35453 263-343) (P35453 263-343): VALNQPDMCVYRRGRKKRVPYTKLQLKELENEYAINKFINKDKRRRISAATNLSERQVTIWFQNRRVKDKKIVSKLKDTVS
# Chain of PROP1 (Homo sapiens, UniProt O75360 56-141, R99H) (O75360 56-141 R99H): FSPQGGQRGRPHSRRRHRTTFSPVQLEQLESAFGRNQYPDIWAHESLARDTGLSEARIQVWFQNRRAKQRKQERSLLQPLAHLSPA
# Chain of HOXB9 (Homo sapiens, UniProt P17482 171-250) (P17482 171-250): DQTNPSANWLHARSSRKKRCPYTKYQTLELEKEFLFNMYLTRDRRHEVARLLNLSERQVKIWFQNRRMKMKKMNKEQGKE
# Chain of ALX3 (Homo sapiens, UniProt O95076 139-225) (O95076 139-225): as the sequence (O95076 139-225 N203S) above, with S65N counted along it
# Chain of ALX3 (Homo sapiens, UniProt O95076 139-225, L168V) (O95076 139-225 L168V): as the sequence (O95076 139-225 N203S) above, with L30V, S65N counted along it
# Chain of PROP1 (Homo sapiens, UniProt O75360 56-141, F88S) (O75360 56-141 F88S): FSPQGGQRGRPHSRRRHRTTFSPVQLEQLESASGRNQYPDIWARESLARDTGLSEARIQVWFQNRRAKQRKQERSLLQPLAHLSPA
# Chain of HOXA4 (Homo sapiens, UniProt Q00056 201-287) (Q00056 201-287): as the sequence (Q00056 201-287 W262R) above, with R62W counted along it
# Chain of HOXD13 (Homo sapiens, UniProt P35453 263-343, T313R) (P35453 263-343 T313R): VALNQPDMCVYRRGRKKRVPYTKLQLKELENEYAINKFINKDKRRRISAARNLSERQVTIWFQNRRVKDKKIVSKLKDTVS
# Chain of HOXB9 (Homo sapiens, UniProt P17482 171-250, R186Q) (P17482 171-250 R186Q): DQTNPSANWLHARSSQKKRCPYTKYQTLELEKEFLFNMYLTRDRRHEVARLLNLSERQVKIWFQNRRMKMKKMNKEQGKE
# Chain of PROP1 (Homo sapiens, UniProt O75360 56-141) (O75360 56-141): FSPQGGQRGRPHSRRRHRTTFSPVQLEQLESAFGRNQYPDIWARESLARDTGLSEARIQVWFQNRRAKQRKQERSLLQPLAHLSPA
# Chain of HOXA7 (Homo sapiens, UniProt P31268 116-202, W177C) (P31268 116-202 W177C): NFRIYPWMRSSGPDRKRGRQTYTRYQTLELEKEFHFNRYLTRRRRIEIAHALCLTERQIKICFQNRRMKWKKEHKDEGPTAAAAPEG
# Chain of HOXA7 (Homo sapiens, UniProt P31268 116-202) (P31268 116-202): as the sequence (P31268 116-202 W177C) above, with C62W counted along it
# Chain of ALX3 (Homo sapiens, UniProt O95076 139-225, N203Q) (O95076 139-225 N203Q): as the sequence (O95076 139-225 N203S) above, with S65Q counted along it
# Chain of HOXA4 (Homo sapiens, UniProt Q00056 201-287, W262F) (Q00056 201-287 W262F): as the sequence (Q00056 201-287 W262R) above, with R62F counted along it
sequence,measurement,setting,value
GTTAGTCA,binding signal,[1],"8.37 upbm affinity estimate (log intensity, higher = more binding, comparable within an allelic series)"
CCGCATCC,binding signal,[1],"7.26 upbm affinity estimate (log intensity, higher = more binding, comparable within an allelic series)"
same,binding signal,[2],"8.27 upbm affinity estimate (log intensity, higher = more binding, comparable within an allelic series)"
same,binding signal,[3],"8.5 upbm affinity estimate (log intensity, higher = more binding, comparable within an allelic series)"
same,binding signal,[4],"8.44 upbm affinity estimate (log intensity, higher = more binding, comparable within an allelic series)"
same,binding signal,[5],"8.27 upbm affinity estimate (log intensity, higher = more binding, comparable within an allelic series)"
same,binding signal,[6],"8.49 upbm affinity estimate (log intensity, higher = more binding, comparable within an allelic series)"
same,binding signal,[7],"7.23 upbm affinity estimate (log intensity, higher = more binding, comparable within an allelic series)"
same,binding signal,[8],"6.85 upbm affinity estimate (log intensity, higher = more binding, comparable within an allelic series)"
same,binding signal,[9],"6.89 upbm affinity estimate (log intensity, higher = more binding, comparable within an allelic series)"
same,binding signal,[10],"8.51 upbm affinity estimate (log intensity, higher = more binding, comparable within an allelic series)"
same,binding signal,[11],"6.67 upbm affinity estimate (log intensity, higher = more binding, comparable within an allelic series)"
GGGCCGAA,binding signal,[1],"7.23 upbm affinity estimate (log intensity, higher = more binding, comparable within an allelic series)"
same,binding signal,[12],"8.79 upbm affinity estimate (log intensity, higher = more binding, comparable within an allelic series)"
same,binding signal,[13],"8.79 upbm affinity estimate (log intensity, higher = more binding, comparable within an allelic series)"
same,binding signal,[14],"8.73 upbm affinity estimate (log intensity, higher = more binding, comparable within an allelic series)"
same,binding signal,[15],"8.89 upbm affinity estimate (log intensity, higher = more binding, comparable within an allelic series)"
same,binding signal,[16],"8.8 upbm affinity estimate (log intensity, higher = more binding, comparable within an allelic series)"
same,binding signal,[17],"8.64 upbm affinity estimate (log intensity, higher = more binding, comparable within an allelic series)"
same,binding signal,[18],"8.74 upbm affinity estimate (log intensity, higher = more binding, comparable within an allelic series)"
same,binding signal,[19],"8.79 upbm affinity estimate (log intensity, higher = more binding, comparable within an allelic series)"
same,binding signal,[20],"8.8 upbm affinity estimate (log intensity, higher = more binding, comparable within an allelic series)"
same,binding signal,[21],"8.73 upbm affinity estimate (log intensity, higher = more binding, comparable within an allelic series)"
same,binding signal,[7],"7.18 upbm affinity estimate (log intensity, higher = more binding, comparable within an allelic series)"
same,binding signal,[22],"8.77 upbm affinity estimate (log intensity, higher = more binding, comparable within an allelic series)"
same,binding signal,[23],"8.68 upbm affinity estimate (log intensity, higher = more binding, comparable within an allelic series)"
same,binding signal,[24],"8.82 upbm affinity estimate (log intensity, higher = more binding, comparable within an allelic series)"
AGATATTG,binding signal,[1],"8.52 upbm affinity estimate (log intensity, higher = more binding, comparable within an allelic series)"
AATAACGC,binding signal,[1],"8.74 upbm affinity estimate (log intensity, higher = more binding, comparable within an allelic series)"
same,binding signal,[25],"10.2 upbm affinity estimate (log intensity, higher = more binding, comparable within an allelic series)"
same,binding signal,[26],"11.2 upbm affinity estimate (log intensity, higher = more binding, comparable within an allelic series)"
same,binding signal,[27],"10.4 upbm affinity estimate (log intensity, higher = more binding, comparable within an allelic series)"
CCTCTCCG,binding signal,[1],"6.97 upbm affinity estimate (log intensity, higher = more binding, comparable within an allelic series)"
same,binding signal,[12],"8.93 upbm affinity estimate (log intensity, higher = more binding, comparable within an allelic series)"
same,binding signal,[13],"8.82 upbm affinity estimate (log intensity, higher = more binding, comparable within an allelic series)"
same,binding signal,[28],"8.27 upbm affinity estimate (log intensity, higher = more binding, comparable within an allelic series)"
same,binding signal,[14],"8.83 upbm affinity estimate (log intensity, higher = more binding, comparable within an allelic series)"
same,binding signal,[15],"8.87 upbm affinity estimate (log intensity, higher = more binding, comparable within an allelic series)"
same,binding signal,[16],"8.89 upbm affinity estimate (log intensity, higher = more binding, comparable within an allelic series)"
same,binding signal,[17],"8.93 upbm affinity estimate (log intensity, higher = more binding, comparable within an allelic series)"
same,binding signal,[18],"8.91 upbm affinity estimate (log intensity, higher = more binding, comparable within an allelic series)"
same,binding signal,[19],"8.85 upbm affinity estimate (log intensity, higher = more binding, comparable within an allelic series)"
same,binding signal,[20],"8.89 upbm affinity estimate (log intensity, higher = more binding, comparable within an allelic series)"
same,binding signal,[29],"7.63 upbm affinity estimate (log intensity, higher = more binding, comparable within an allelic series)"
same,binding signal,[30],"9.4 upbm affinity estimate (log intensity, higher = more binding, comparable within an allelic series)"
same,binding signal,[21],"8.98 upbm affinity estimate (log intensity, higher = more binding, comparable within an allelic series)"
same,binding signal,[7],"7.06 upbm affinity estimate (log intensity, higher = more binding, comparable within an allelic series)"
same,binding signal,[31],"9.42 upbm affinity estimate (log intensity, higher = more binding, comparable within an allelic series)"
same,binding signal,[22],"8.9 upbm affinity estimate (log intensity, higher = more binding, comparable within an allelic series)"
same,binding signal,[32],"7.51 upbm affinity estimate (log intensity, higher = more binding, comparable within an allelic series)"
same,binding signal,[23],"8.77 upbm affinity estimate (log intensity, higher = more binding, comparable within an allelic series)"
same,binding signal,[33],"7.69 upbm affinity estimate (log intensity, higher = more binding, comparable within an allelic series)"
same,binding signal,[24],"8.86 upbm affinity estimate (log intensity, higher = more binding, comparable within an allelic series)"
same,binding signal,[34],"9.42 upbm affinity estimate (log intensity, higher = more binding, comparable within an allelic series)"
same,binding signal,[35],"7.6 upbm affinity estimate (log intensity, higher = more binding, comparable within an allelic series)"
same,binding signal,[36],"8.41 upbm affinity estimate (log intensity, higher = more binding, comparable within an allelic series)"
same,binding signal,[37],"7.61 upbm affinity estimate (log intensity, higher = more binding, comparable within an allelic series)"
